The text below walks through data of PubChem BioAssay (NCATS).

SMILES strings stand for the structures. Inconclusive results are not listed. The source made the active and inactive calls. Unless noted, calls come from the whole dose curve; as a rule, active = well fitted curve in the direction sought with a large enough effect; inconclusive = small, poorly fitted or top-dose-only effect, or another doubt; inactive = no such curve, though single readings can be large; an effect the other way counts as inactive or inconclusive.

The nature of experiment [1]: High Content Imaging Cell-Based qHTS for Inhibitors of the mTORC1 Signaling Pathway in MEF (Tsc2-/-, p53-/-) Cells (AID 2666). The procedure, abridged: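 Phospho-rpS6 (Ser235/236) immunofluorescence, normalized and scored as % positive cells using rapamycin and DMSO controls, was read in empty-vector Tsc2-/-, p53-/- MEFs after 24 h compound exposure at 37 C; propidium iodide counted cells.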
On the technique in general: Quantitative high-throughput screening tests each substance at several concentrations.

Experiment [2] can be described thus: High Content Imaging Cell-Based qHTS for Inhibitors of the mTORC1 Signaling Pathway in MEF Cells (AID 2667).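 Note: Tsc2-/- p53-/- MEFs stably re-expressing wild-type Tsc2 exposed 24 h; series mostly up to about 38 µM.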 In outline: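 WT MEFs (Tsc2-/-, p53-/- re-expressing Tsc2), in DMEM + 10% FBS, were treated with compound for 24 h at 37 C. Cells were then fixed and stained for phospho-rpS6 Ser235/236 with propidium iodide as cell count. Values are % positive cells, with thresholds set against rapamycin-treated cells.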

Experiment [3] can be described thus: Cytometry Cell-Based qHTS for Inhibitors of the mTORC1 Signaling Pathway in MEF cells (AID 2668).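 Note: Tsc2-/- p53-/- mouse embryonic fibroblasts stably re-expressing wild-type Tsc2; percent cells positive for phospho-rpS6 Ser235/236 relative to propidium iodide stain; series mostly up to about 38 µM.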 The procedure, abridged: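 Read-out: phospho-rpS6 Ser235/236 immunofluorescence normalized to propidium iodide intensity, scored as % active cells against a rapamycin (7.5 nM) threshold. Cells: Tsc2-/-, p53-/- MEFs stably expressing WT Tsc2, compound-treated 24 hrs at 37 degree Celsius.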

A short description of experiment [4]: Validation screen for small molecules that induce DNA re-replication in MCF 10A normal breast cells (AID 463097). Note: nearly all actives have a fitted effect of over 60% in size. Note: potency is the fitted concentration of half-maximal effect. In outline: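 250 MCF 10A cells/well; compound pin-transferred; 48 hr, 37 C, 5% CO2; Hoechst 40 min; imaged 405/500-530 nm. Hits = more high-intensity nuclei.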
In experiment [5] the target is Ubiquitin carboxyl-terminal hydrolase 2 (Homo sapiens) (UniProt O75604). The experiment in a line: qHTS Validation Assay for Inhibitors of Ubiquitin-specific Protease USP2a Using CHOP2 as the Reporter (AID 463106). In outline:
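USP2 core (10 nM final) was preincubated with compound 30 min at RT in pH 8.0 Tris/CaCl2/beta-ME/CHAPS buffer. Ub-CHOP2 and reporter substrate (25 nM final each) were then added, with fluorescence (Ex 485/Em 531) read after 60 min. Data were normalized to NEM full inhibition and fitted to concentration-response curves.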

In experiment [6] the target is DNA polymerase III PolC-type (Bacillus subtilis (strain 168)) (UniProt P13267). The experiment can be described thus: qHTS Validation Assay for the Inhibitors of DNA Replication in Gram-Positive Bacteria (AID 485295).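 Note: reconstituted holoenzyme with PolC plus beta clamp SSB and primase; PicoGreen fluorescence of double-stranded DNA made on primed circular M13 template; series mostly up to about 57 µM.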 The procedure, abridged:
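PicoGreen fluorescence (ex 480–485/em 535–540 nm) reports dsDNA synthesized on ssM13Gori template with dNTPs/NTPs. Enzyme: holoenzyme rebuilt from purified PolC, beta subunit, SSB and primase. Compound preincubated before substrate addition; RT throughout.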

Experiment [7] deals with Tumor susceptibility gene 101 protein (Homo sapiens) (UniProt Q99816). The experiment can be described thus: qHTS Validation Assay for Iinhibitors of HIV-1 Budding by Blocking the Interaction of PTAP/TSG101 (AID 485342; calls by dose curve). The procedure, abridged: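 FP read-out: FITC-PTAP peptide, 50 nM final, binding Tsg101 binding domain, 10 uM final; 20 min r.t.; 10 mM HEPES pH 7.5, 0.15 M NaCl, 0.01% Tween 20, 3 mM EDTA, 0.1 mM TCEP.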
Chain of Tumor susceptibility gene 101 protein (Homo sapiens) (Q99816 whole entry, looked up, the tested form may be a part): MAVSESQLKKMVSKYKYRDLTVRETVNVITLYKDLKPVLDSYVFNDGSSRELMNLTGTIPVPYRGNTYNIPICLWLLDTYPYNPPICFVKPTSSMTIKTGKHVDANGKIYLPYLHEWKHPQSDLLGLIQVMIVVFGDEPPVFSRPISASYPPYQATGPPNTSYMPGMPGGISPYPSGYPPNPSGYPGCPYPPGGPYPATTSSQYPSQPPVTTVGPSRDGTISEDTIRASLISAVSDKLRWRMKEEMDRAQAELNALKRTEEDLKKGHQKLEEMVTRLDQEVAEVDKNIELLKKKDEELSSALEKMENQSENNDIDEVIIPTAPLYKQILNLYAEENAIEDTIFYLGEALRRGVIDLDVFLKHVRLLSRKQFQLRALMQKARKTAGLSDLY

In experiment [8] the target is Beta-2 adrenergic receptor (Homo sapiens) (UniProt P07550). The experiment can be described thus: qHTS validation assay of beta-arrestin-biased ligands of beta2-adrenergic receptor (AID 485366). In outline:
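Tango cells (recombinant beta2-AR with recombinant beta-arrestin; recruitment releases tTA driving luciferase) were treated with compounds titrated up to 46 microM for 18 hr at 37 degrees C. Luminescence gave %Activity, and concentration-response curves were curve-classified.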

Experiment [9] deals with ATP-dependent 6-phosphofructokinase (Trypanosoma brucei brucei) (UniProt O15648). The experiment in a line: qHTS Validation Assay to Find Inhibitors of T. brucei phosphofructokinase (AID 485368). In outline: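 Compounds (up to 57 uM, titration series) were pinned into substrate buffer, then 1.25 nM PFK added; after 45 min at room temperature, ADP product was quantified by ADP-Glo luminescence and concentration-response curves fitted.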

Experiment [10] can be described thus: Quantitative high throughput screen for delayed death inhibitors of the malarial parasite plastid, 48 hour incubation (AID 488752). Note: nearly all actives have a fitted effect of over 65% in size. In outline: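 Erythrocytes infected with firefly luciferase-expressing P. falciparum (2% hematocrit, 0.1% parasitemia) cultured with compound for 48 h at 37 C, 5% CO2, in RPMI 1640/0.5% Albumax. Growth inhibition read as loss of luminescence.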

Experiment [11] has as its target Thioredoxin reductase 1, cytoplasmic (Rattus norvegicus) (UniProt O89049). The experiment can be described thus: qHTS Assay for Substrates of Mammalian Selenoprotein Thioredoxin Reductase 1 (TrxR1) (AID 488772).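 Note: NADPH fluorescence in the first read after selenite addition and not the 8 min delta; series mostly up to about 57 µM; a drop in NADPH fluorescence below the no-compound background marks a TrxR1 substrate.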 In outline:
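Quantitative HTS in Tris-HCl buffer at pH 7.5 with EDTA and Tween-20, using rat TrxR1, 400 uM NADPH and 400 uM selenite (final). A fall in initial NADPH fluorescence relative to background marked substrate behaviour.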

The target is the same in experiment [12]. The experiment can be described thus: qHTS Assay for Inhibitors of Mammalian Selenoprotein Thioredoxin Reductase 1 (TrxR1) (AID 488773). Note: nearly all actives have a fitted effect of over 40% in size. Note: potency is the fitted concentration of half-maximal effect. The note with it: Potency: inhibition. The procedure, abridged:
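Steps: enzyme (90 nM) plus NADPH (400 uM final), 5 min at ~22 deg C; compound added, 15 min; selenite (400 uM final) added; fluorescence followed for 8 min. Concentration-response curves derived from the normalized delta values.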

The target of experiment [13] is Flap endonuclease 1 (Homo sapiens) (UniProt P39748). The experiment in a line: qHTS Validation Assay for the Inhibitors of Human Flap endonuclease 1 (FEN1) (AID 488816). The procedure, abridged: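 Human FEN1 (10 nM) preincubated 15 min at room temperature with compounds, then flap DNA substrate added at 50 nM final. Fluorescence read at 0 and 15 min; concentration-response fitted with four-parameter Hill equation.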
Chain of Flap endonuclease 1 (Homo sapiens) (P39748 whole entry, looked up): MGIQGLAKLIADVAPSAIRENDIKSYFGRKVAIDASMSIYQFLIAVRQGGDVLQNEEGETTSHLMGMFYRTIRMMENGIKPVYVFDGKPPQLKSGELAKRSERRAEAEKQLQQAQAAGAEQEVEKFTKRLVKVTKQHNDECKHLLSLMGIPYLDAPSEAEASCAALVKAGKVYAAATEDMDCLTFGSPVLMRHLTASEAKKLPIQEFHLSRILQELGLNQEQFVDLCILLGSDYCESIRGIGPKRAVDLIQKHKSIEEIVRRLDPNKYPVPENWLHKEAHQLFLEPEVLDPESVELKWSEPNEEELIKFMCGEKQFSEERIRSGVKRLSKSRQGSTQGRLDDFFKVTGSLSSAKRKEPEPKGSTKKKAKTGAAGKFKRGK

In experiment [14] the target is M-phase phosphoprotein 8 (Homo sapiens) (UniProt Q99549). The experiment can be described thus: qHTS Validation Assay for Inhibitors for MPP8 Chromodomain Interactions with Methylated Histone Tails (AID 488949).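 Note: AlphaScreen signal from MPP8 chromodomain bound to biotinylated H3K9me3 peptide; top concentration of the series differs between compounds; nearly all actives have a fitted effect of over 55% in size.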 In outline: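 AlphaScreen read-out: streptavidin donor and nickel chelate acceptor beads (final 10 ug/mL), 30 min in the dark at RT. Complex of 50 nM MPP8 and 50 nM b-H3(1-18)K9me3 peptide had been exposed to compounds for 30 min beforehand.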
Chain of M-phase phosphoprotein 8 (Homo sapiens) (Q99549 whole entry, looked up): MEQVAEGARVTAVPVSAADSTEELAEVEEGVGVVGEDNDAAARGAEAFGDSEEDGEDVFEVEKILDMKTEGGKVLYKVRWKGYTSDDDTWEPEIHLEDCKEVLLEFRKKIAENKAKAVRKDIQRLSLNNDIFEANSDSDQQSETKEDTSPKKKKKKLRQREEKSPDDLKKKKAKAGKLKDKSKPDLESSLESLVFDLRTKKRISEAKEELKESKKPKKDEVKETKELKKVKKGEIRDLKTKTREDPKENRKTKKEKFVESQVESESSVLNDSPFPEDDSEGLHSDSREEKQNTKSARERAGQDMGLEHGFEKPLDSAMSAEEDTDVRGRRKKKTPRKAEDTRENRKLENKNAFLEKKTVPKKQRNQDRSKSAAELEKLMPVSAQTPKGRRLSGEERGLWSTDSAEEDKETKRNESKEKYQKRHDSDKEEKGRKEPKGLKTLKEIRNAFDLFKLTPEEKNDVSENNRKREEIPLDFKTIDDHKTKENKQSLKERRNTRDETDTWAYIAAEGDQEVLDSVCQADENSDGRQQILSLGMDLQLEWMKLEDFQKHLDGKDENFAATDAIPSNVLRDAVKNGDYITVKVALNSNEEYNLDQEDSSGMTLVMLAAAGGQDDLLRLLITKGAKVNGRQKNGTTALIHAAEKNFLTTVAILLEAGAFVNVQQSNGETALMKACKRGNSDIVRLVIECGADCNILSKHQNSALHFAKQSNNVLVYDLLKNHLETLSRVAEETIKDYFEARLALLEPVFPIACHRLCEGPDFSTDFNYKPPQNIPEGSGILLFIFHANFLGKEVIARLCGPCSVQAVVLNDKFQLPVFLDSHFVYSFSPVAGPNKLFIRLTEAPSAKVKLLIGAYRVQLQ

For experiment [15], the target named is Chromobox protein homolog 1 (Homo sapiens) (UniProt P83916). The experiment in a line: qHTS Validation Assay for Inhibitors of HP1-beta Chromodomain Interactions with Methylated Histone Tails (AID 488953).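 Note: loss of AlphaScreen luminescence from HP1-beta binding biotinylated H3K9me3 peptide; series mostly up to about 110 µM; nearly all actives have a fitted effect of over 50% in size.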 The procedure, abridged:
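HP1-beta (50 nM) preformed 30 min with biotinylated H3(1-18)K9me3 peptide (50 nM) in PBS pH 7.4, 0.01% Tween-20. Compounds added for 30 min at room temperature. Complex disruption read by AlphaScreen with streptavidin donor/nickel chelate acceptor beads (10 ug/mL each).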

Experiment [16] has as its target Methanococcus maripaludis chaperonin (MmCpn) (UniProt Q6LX38). The experiment can be described thus: High-Throughput Screening for Modulators of Cytosolic Chaperonin Activity: MmCpn Primary Screen (AID 488978). In outline: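 ADP formation read by HTRF Transcreener, 665/590 nm emission after 320 nm excitation. Enzyme: archaeal chaperonin at 50 nM final; substrate ATP 30 uM final; 10 min, 37C, after 5 min compound preincubation at RT.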

Experiment [17] in a line: qHTS Validation Assay to Find Inhibitors of Chronic Active B-Cell Receptor Signaling (AID 485345; active = well fitted curve in the direction sought with a large enough effect in the main read-out, with a control signal flat, not every such curve was filed as active). The procedure, abridged:
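TMD8 ABC-DLBCL cells stably carrying doxycycline-inducible IkappaBalpha–green luciferase fusion plus unfused red luciferase; compounds 46 uM to 3 nM, 4 h at 37C with doxycycline. Corrected green/red luminescence ratio normalized to 10 uM MG-132 and basal cell wells; curves fitted.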

Experiment [18] in a line: Quantitative high throughput screen for delayed death inhibitors of the malarial parasite plastid, 96 hour incubation (AID 488745). Note: series mostly up to about 29 µM; nearly all actives have a fitted effect of over 70% in size. The procedure, abridged:
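Luciferase-expressing P. falciparum in erythrocytes (2% hematocrit, 0.1% parasitemia) incubated with compound for 96 h at 37 C, 5% CO2, in RPMI 1640 with 0.5% Albumax. Growth inhibition read as decreased luminescence.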

Chain of Methanococcus maripaludis chaperonin (MmCpn) (Q6LX38 1-543): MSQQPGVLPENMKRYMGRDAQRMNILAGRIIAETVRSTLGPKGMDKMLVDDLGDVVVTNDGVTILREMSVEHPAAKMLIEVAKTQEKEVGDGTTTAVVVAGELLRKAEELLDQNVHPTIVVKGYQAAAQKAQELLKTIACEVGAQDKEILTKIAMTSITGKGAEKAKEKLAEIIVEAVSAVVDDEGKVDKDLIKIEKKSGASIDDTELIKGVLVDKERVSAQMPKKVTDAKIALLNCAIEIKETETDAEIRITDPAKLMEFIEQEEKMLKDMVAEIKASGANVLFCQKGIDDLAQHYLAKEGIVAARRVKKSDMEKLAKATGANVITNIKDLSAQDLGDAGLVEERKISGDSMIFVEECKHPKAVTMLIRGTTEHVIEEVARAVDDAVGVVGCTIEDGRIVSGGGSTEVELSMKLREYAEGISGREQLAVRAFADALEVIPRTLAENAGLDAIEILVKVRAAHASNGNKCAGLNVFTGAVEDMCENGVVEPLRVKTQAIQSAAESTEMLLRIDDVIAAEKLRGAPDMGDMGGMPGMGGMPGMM
Chain of Ubiquitin carboxyl-terminal hydrolase 2 (Homo sapiens) (O75604 whole entry, looked up): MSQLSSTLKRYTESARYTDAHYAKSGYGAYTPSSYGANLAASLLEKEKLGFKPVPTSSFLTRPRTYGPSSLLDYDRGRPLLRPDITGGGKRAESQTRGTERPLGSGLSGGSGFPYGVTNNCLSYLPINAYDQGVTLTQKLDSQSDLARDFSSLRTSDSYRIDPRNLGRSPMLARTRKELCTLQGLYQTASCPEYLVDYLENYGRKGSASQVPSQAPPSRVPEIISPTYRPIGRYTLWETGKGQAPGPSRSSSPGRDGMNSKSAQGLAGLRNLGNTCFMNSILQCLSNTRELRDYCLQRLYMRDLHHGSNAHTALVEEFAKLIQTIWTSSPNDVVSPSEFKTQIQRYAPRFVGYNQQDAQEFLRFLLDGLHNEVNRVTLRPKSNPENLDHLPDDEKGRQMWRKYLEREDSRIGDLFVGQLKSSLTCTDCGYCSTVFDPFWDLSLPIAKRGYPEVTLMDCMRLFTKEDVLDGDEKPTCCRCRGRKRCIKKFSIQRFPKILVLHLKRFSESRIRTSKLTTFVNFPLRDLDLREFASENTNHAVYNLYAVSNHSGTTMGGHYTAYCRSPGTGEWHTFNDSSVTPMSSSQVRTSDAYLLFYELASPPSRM
Chain of Chromobox protein homolog 1 (Homo sapiens) (P83916 whole entry, looked up): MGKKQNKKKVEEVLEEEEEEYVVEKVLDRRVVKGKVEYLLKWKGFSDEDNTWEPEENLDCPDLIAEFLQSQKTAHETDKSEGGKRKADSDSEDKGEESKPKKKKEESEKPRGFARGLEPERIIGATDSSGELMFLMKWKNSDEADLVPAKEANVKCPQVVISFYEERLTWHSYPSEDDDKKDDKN
Chain of DNA polymerase III PolC-type (Bacillus subtilis (strain 168)) (P13267 whole entry, looked up): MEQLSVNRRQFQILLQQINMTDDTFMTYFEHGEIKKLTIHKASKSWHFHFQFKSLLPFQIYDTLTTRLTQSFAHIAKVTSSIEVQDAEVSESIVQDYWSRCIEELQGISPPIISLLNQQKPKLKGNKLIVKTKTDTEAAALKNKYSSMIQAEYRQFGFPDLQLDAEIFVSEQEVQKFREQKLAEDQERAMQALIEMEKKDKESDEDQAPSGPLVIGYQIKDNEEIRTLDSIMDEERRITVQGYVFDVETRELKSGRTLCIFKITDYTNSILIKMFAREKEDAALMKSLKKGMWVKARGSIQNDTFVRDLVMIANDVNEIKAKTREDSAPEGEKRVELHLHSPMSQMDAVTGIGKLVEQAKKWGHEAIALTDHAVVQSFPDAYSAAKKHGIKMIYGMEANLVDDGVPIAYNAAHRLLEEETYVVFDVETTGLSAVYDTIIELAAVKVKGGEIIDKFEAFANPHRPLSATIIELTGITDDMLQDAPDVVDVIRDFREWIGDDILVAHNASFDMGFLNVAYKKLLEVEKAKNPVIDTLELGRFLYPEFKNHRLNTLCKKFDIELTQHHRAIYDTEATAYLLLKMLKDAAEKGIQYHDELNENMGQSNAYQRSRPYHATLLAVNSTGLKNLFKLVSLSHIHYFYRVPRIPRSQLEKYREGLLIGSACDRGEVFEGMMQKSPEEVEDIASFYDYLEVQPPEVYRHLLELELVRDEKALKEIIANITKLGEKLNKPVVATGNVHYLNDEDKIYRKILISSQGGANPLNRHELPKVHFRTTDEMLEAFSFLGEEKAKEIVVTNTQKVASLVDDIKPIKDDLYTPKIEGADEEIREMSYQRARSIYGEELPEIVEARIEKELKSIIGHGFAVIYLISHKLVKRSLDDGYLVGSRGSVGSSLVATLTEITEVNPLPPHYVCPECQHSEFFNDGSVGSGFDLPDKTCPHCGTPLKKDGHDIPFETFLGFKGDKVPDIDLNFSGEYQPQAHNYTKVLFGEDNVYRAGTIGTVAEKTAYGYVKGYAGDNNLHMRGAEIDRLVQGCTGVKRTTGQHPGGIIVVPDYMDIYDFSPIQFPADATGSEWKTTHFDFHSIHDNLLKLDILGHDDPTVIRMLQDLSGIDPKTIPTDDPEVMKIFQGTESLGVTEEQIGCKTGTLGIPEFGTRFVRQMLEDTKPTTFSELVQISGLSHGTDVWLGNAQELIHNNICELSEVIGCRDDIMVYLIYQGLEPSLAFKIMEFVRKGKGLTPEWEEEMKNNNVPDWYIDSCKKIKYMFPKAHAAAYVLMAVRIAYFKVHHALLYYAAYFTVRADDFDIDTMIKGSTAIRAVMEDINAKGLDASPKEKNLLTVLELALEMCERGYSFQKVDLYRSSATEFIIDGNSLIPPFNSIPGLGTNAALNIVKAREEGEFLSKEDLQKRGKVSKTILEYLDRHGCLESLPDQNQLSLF
Chain of Thioredoxin reductase 1, cytoplasmic (Rattus norvegicus) (O89049 whole entry, looked up): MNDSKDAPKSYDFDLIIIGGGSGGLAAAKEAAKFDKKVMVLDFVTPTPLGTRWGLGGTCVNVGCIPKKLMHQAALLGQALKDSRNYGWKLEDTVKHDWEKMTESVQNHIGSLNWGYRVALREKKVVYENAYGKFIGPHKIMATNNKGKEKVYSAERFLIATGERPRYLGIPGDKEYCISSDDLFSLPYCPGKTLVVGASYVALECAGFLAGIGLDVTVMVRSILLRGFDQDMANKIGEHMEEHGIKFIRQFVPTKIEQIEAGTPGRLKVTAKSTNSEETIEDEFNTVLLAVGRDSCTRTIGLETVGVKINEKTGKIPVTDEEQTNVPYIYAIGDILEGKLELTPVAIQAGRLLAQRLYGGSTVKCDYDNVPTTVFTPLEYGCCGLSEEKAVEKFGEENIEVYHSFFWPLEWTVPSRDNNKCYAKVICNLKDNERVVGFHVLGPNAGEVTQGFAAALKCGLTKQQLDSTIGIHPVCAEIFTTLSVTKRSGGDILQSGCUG

`Nc1ccc(CCNc2ncnc3c2ncn3C2OC(CO)C(O)C2O)cc1` (stereo unspecified): the Potency entry in experiment [1], in experiment [2], in experiment [3], in [4], in [5] and in [6] was “inactive” in each case. In addition, the Potency result in experiment [9], in experiment [10], in experiment [12], in [13], in experiment [14] and in experiment [15] was “inactive” throughout. Also, the compound was called inactive in experiment [7], in experiment [8], in experiment [11] and in experiment [16].
Take `O=C(O)c1cc(=O)cc(C(=O)O)[nH]1`: the Potency entry in experiment [1], in experiment [3], in experiment [4], in experiment [5], in [6] and in [18] was “inactive” in each case. In addition, the Potency entry in experiment [10], in [12], in [13], in [14] and in [15] was “inactive” throughout. The outcome in experiment [7], in [17], in [8], in experiment [11] and in experiment [16] was inactive.
Take `O=C(N[C@@H](Cc1ccccc1)C(=O)CCl)OCc1ccccc1`: the Potency is 2.82 µM (active) in [4] and 21.2 µM (active) in experiment [12]. Besides, the Potency result in [5], in experiment [6], in experiment [13], in experiment [14] and in [15] was “inactive” throughout. The outcome in experiment [7] and in experiment [11] was inactive.
On to `CCCCCCCCCCC/C=C\C(C)(C)/C=C\CCCC(=O)O`, for which the Potency entry in experiment [1], in experiment [2], in experiment [3], in [6], in experiment [18] and in experiment [10] was “inactive” each time. Besides, the Potency result in experiment [12], in experiment [13] and in experiment [14] was “inactive” in each case. For the same compound, the outcome in experiment [7], in experiment [17], in experiment [8], in [11] and in experiment [16] was inactive.
Turning to `Nc1nc2c(cnn2CCc2ccccc2)c2nc(-c3ccco3)nn12`, the Potency entry in [3], in experiment [5], in experiment [6], in experiment [12], in [13] and in experiment [14] was “inactive” each time. For the same compound, the Potency entry in [15] is “inactive”. Moreover, the compound was classed as inactive in [7], in experiment [8], in [11] and in [16].
Take `CSC(N)=NCCC[C@H](N)C(=O)O`: the Potency result in experiment [2], in experiment [3], in [4], in experiment [5], in [6] and in [9] was “inactive” throughout. Besides, the Potency entry in experiment [18], in [10], in [12], in [13], in [14] and in experiment [15] was “inactive” in each case. Moreover, the outcome in [7], in experiment [17], in experiment [8] and in experiment [11] was inactive.
On to `O=C1Cc2c([nH]c3ccc(Br)cc23)-c2ccccc2N1`, for which, in experiment [4], the Potency was 6.31 µM (active). For the same compound, the Potency entry in [5], in [6], in [13] and in [14] was “inactive” each time. Further, the compound was called inactive in [7], in experiment [8], in experiment [11] and in experiment [16].
